The record followed here is PubChem BioAssay (NCATS).

In assay [1] the target is Vitamin D3 receptor (Homo sapiens) (UniProt P11473). The assay is described as follows: qHTS assay for small molecule antagonists of vitamin D receptor signaling (AID 588541).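 Also: receptor activated by calcitriol during compound treatment; series mostly up to about 77 µM; % is scaled to controls: 0 for no effect and ±100 for the full control effect.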 In outline: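 VDR-UAS-bla HEK293T cells (2000/well, 2% charcoal-stripped FBS) were treated with titrated compounds plus 1-alpha,25-dihydroxyvitamin D3 (50 nM or 3 nM final) for 16 h at 37 C. CCF4 beta-lactamase fluorescence was read; Hill fits gave IC50.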

For assay [2] the target is unchanged. The assay is described as follows: qHTS assay for small molecule agonists of vitamin D receptor signaling (AID 588543).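 Also: 0% = DMSO basal and 100% = reference agonist control.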 Put shortly: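 Measured: β-lactamase reporter activity (CCF4, 405 nm excitation, 460/530 nm emission) in HEK293T VDR-UAS-bla cells after 16 h compound exposure at 37 °C. Normalization against 50 nM 1α,25-dihydroxyvitamin D3 and DMSO; Hill-fit EC50.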
Background: qHTS replaces the single test concentration by a dilution series.

For assay [3], the target named is Thyroid hormone receptor beta (Homo sapiens) (UniProt P10828). Kind of assay: qHTS assay for small molecule agonists of thyroid hormone receptor beta signaling (AID 588545).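 Also: 0% = DMSO only and 100% = 10 nM T3.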 Put shortly:
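Efficacy and EC50 values derive from Hill fits of qHTS titration data, normalized to 10 nM T3 and DMSO-only wells. HEK 293 reporter cells were stimulated for 18 hrs at 37 C, with beta-lactamase activity measured by CCF4 fluorescence.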

A short description of assay [4]: qHTS assay for small molecule agonists of the antioxidant response element (ARE) signaling pathway (AID 651741; active = well fitted activation curve with a large enough effect in the signal ratio; the % refers to the signal ratio; also: potency is read from the fitted curve at half-maximal effect). Put shortly:
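Reporter: beta-lactamase under ARE, stably in HepG2. Exposure: 16 h, 37 C, compounds delivered in DMSO by pin tool after 5 h cell preincubation. Readout: FRET substrate fluorescence after 2 h at RT.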

Assay [5] can be described thus: qHTS assay for small molecule activators of the p53 signaling pathway (AID 651743; active = well fitted activation curve with a large enough effect in the signal ratio, not every such curve was filed as active; the % refers to the signal ratio; also: series mostly up to about 92 µM; % of control where 0% means no effect). Particulars: HCT-116 p53RE-bla, beta-lactamase FRET ratio, 16 h; activation: stronger effect = higher value. In outline:
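Agonist-mode quantitative HTS in HCT-116 cells carrying a p53-response-element beta-lactamase reporter; 16 h compound treatment at 37 C, then FRET substrate loading for 2 h at room temperature and fluorescence read.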

Assay [6] can be described thus: qHTS assay for environmental chemicals that activate the Aryl hydrocarbon Receptor (AhR) signaling pathway (AID 651777; active = well fitted curve in the direction sought with a large enough effect; an effect the other way counts as inactive or inconclusive; also: % of control where 0% means no effect; nearly all actives have a fitted effect of over 15% in size). Particulars: 1A2-DRE human hepatoma cells, luciferase, 24 h; activation: stronger effect = higher value. In outline:
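Following a 24 hr incubation with test chemicals at 37 C and 5% CO2, 1A2-DRE human hepatoma cells received One-Glo reagent; after 30 min at room temperature, luciferase output reflected CYP1A2 induction via AhR.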

In assay [7] the target is Peroxisome proliferator-activated receptor alpha (Homo sapiens) (UniProt Q07869). The assay is described as follows: qHTS assay for small molecule agonists of the peroxisome proliferator-activated receptor alpha (PPARalpha) signaling pathway (AID 651778; active = well fitted curve in the direction sought with a large enough effect; an effect the other way counts as inactive or inconclusive; also: % of control where 0% means no effect). Particulars: PathHunter PPARalpha complementation, chemiluminescence, 6 h; max response: stronger effect = higher value. In outline:
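Cells plated at 2,000/well and held overnight at 37 C, 5% CO2, then compound added by pin tool for 6 hr; after PathHunter detection reagent and 60 min at room temperature, chemiluminescence from enzyme complementation was read.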

Assay [8] is described as follows: qHTS assay for small molecule agonists of the antioxidant response element (ARE) signaling pathway measured by Nrf2-dependant transcriptional activity (AID 720636; active = well fitted curve in the direction sought with a large enough effect in the repeat runs; an effect the other way counts as inactive or inconclusive;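 also: HepG2 cells with an ARE-driven luciferase reporter; % of control where 0% means no effect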). In outline:
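ONE-Glo luminescence, read 30 min after reagent addition at room temperature, reflected ARE reporter activity in HepG2 cells that had been incubated with compound for 16 hr at 37 C in 1% dialyzed FBS.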

Assay [9] is described as follows: qHTS assay for small molecule agonists of the antioxidant response element (ARE) signaling pathway measured by Nrf2-dependant transcriptional activity - cell viability counter screen (AID 720653; active = well fitted curve in the direction sought with a large enough effect in the repeat runs; an effect the other way counts as inactive or inconclusive; also: % is scaled to controls: 0 for no effect and ±100 for the full control effect). Particulars: ARE-bla HepG2 viability, CellTiter-Glo ATP luminescence, 16 h; max response: stronger effect = lower value. Put shortly: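 ARE-bla HepG2 cells (2,000/well) rested 5 hrs at 37C/5% CO2, then exposed to compounds in DMSO for 16 hrs. Viability was read in the same wells as intracellular ATP by luminescence, 30 min at room temperature after reagent addition.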

Assay [10] in a line: qHTS assay for cell viability of HEK293 cells (AID 743288; active = well fitted curve in the direction sought with a large enough effect; an effect the other way counts as inactive or inconclusive; also: % is scaled to controls: 0 for no effect and ±100 for the full control effect; nearly all actives have a fitted effect of over 50% in size). Particulars: ATP luminescence (CellTiter-Glo), 18 h; max response: stronger effect = lower value. Put shortly: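 HEK293, 18 h, 37 C, ATP luminescence. Cells at 2,000/well were allowed at least 5 h to settle before dosing; CellTiter-Glo developed 30 min at RT.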
A short description of assay [11]: qHTS assay for cell viability of the p53RE-bla HCT-116 cell line (AID 743292; active = well fitted curve in the direction sought with a large enough effect; an effect the other way counts as inactive or inconclusive; also: % is scaled to controls: 0 for no effect and ±100 for the full control effect; nearly all actives have a fitted effect of over 55% in size). Put shortly:
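After plating at 4,000 cells per well and a 5 h rest at 37 C, HCT-116 cells carrying p53RE-bla received test chemicals in DMSO. Sixteen hours later at 37 C, CellTiter-Glo was added and luminescence recorded following 30 min at room temperature.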

The target in assay [12] is Bile acid receptor (Homo sapiens) (UniProt Q96RI1). Kind of assay: qHTS assay for small molecule antagonists of farnesoid X receptor signaling (AID 588526). Also: % is scaled to controls: 0 for no effect and ±100 for the full control effect. In outline:
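Concentration-response titrations were fitted to the Hill equation for half-maximal inhibition and maximal response, with data normalised to 50 uM chenodeoxycholic acid and DMSO control wells. Cells: FXR-UAS-bla HEK293T, dialyzed FBS.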

Assay [13] has the same target. The assay is described as follows: qHTS assay for small molecule agonists of farnesoid X receptor signaling (AID 588527).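 Also: series mostly up to about 77 µM; 0% = vehicle basal and 100% = reference agonist.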 Particulars: HEK293T FXR-UAS-bla, beta-lactamase ratio, 16 h; activation: stronger effect = higher value. In outline: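 Read-out: beta-lactamase reporter fluorescence with CCF4 substrate in GeneBLAzer FXR-UAS-bla HEK293T cells, after 16 h compound exposure at 37 C. Response scaled between DMSO basal (0%) and chenodeoxycholic acid at 100 uM (100%).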

For assay [14], the target named is Glucocorticoid receptor (Homo sapiens) (UniProt P04150). Kind of assay: qHTS assay for small molecule agonists of glucocorticoid receptor signaling (AID 588532; active = well fitted curve in the direction sought with a large enough effect in the signal ratio, with a control signal flat; the % refers to the signal ratio;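 also: 100% = dexamethasone at 0.1 µM and 0% = DMSO only wells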). Particulars: HeLa MMTV-bla, beta-lactamase ratio, agonist, 18 h; activation: stronger effect = higher value, percent of dexamethasone control, DMSO zero. In outline:
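Titration series, up to 92 uM, applied to GRE-bla HeLa cells for 18 h at 37 C. Detection by CCF4 FRET substrate after 2 h at RT.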

Assay [15] can be described thus: qHTS assay for small molecule antagonists of retinoid X receptor alpha signaling (AID 588546; active = well fitted inhibition curve with a large enough effect in the signal ratio, with a control signal flat, not every such curve was filed as active; the % refers to the signal ratio;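 also: cells stimulated with 9-cis-retinoic acid as agonist; % is scaled to controls: 0 for no effect and ±100 for the full control effect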). Particulars: HEK293T RXRa-UAS-bla, beta-lactamase ratio, antagonist mode; measured here: W530 green channel, cytotoxicity proxy. Put shortly:
(§1)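 Beta-lactamase reporter inhibition, read as CCF4 fluorescence ratio (ex 405, em 460/530 nm) after 2 h at RT. HEK293T UAS-bla cells, 2500/well, were stimulated with 9-cis-RA at 500 or 100 nM final alongside test compound for 18 h at 37 C.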

Assay [16] has as its target Retinoic acid receptor RXR-alpha (Homo sapiens) (UniProt P19793). Described as above. Particulars: HEK293T RXRa-UAS-bla, beta-lactamase ratio, antagonist mode. Put shortly:
as §1

Assay [17] addresses Thyroid hormone receptor beta (Homo sapiens) (UniProt P10828). Kind of assay: qHTS assay for small molecule antagonists of thyroid hormone receptor beta signaling (AID 588547; active = well fitted inhibition curve with a large enough effect in the signal ratio, with a control signal flat, not every such curve was filed as active; the % refers to the signal ratio). Particulars: TR-UAS-bla HEK293, beta-lactamase ratio, antagonist mode, 18 h. Put shortly: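 TR-UAS-bla GripTite HEK293 cells in 2% charcoal/dextran FBS medium were preincubated 4 h at 37 C, given compound (0.59 nM to 92 uM) plus 0.4 nM T3 (final) for 18 h, then CCF4 for 2 h at RT; Hill fit gave IC50.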

The target in assay [18] is Nuclear receptor subfamily 1 group I member 2 (Rattus norvegicus) (UniProt Q9R1A7). Kind of assay: qHTS assay for small molecule activators of the rat pregnane X receptor (rPXR) signaling pathway (AID 651751; call rule not given here; also: 0% is about no effect). Particulars: rPXR reporter cells, luciferase (One-Glo), 24 h.
Assay [19] addresses Peroxisome proliferator-activated receptor delta (Homo sapiens) (UniProt Q03181). The assay is described as follows: qHTS assay for small molecule agonists of peroxisome proliferator-activated receptor delta signaling (AID 588534).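 Also: 0% = DMSO basal wells and 100% = positive control agonist at 10 µM.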 In outline: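 Agonist-mode beta-lactamase reporter readout (CCF4 dye, 2 h at RT) after 18 h at 37 °C exposure to a titration; Hill-equation fitting gave EC50 and maximal response.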

Assay [20] in a line: qHTS assay for small molecule activators of the nuclear factor-kappa B (NF-kB) signaling pathway (AID 651749; active = well fitted activation curve with a large enough effect in the signal ratio; the % refers to the signal ratio; also: series mostly up to about 77 µM; % of control where 0% means no effect). Particulars: NF-kB-bla ME-180 cells, beta-lactamase FRET ratio, 16 h; activation: stronger effect = higher value. In outline:
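Human ME-180 cervical cells with an NF-kB-bla construct; compounds added via 23 nL pin transfer, DMSO as vehicle; incubation 16 hr. Reporter activity measured by FRET disruption.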

Records with an inconclusive call do not appear. Active and inactive are the calls of the source. Unless noted, calls follow the shape of the full dose curve.

Sequence of Peroxisome proliferator-activated receptor alpha (Homo sapiens) (Q07869 whole entry, looked up): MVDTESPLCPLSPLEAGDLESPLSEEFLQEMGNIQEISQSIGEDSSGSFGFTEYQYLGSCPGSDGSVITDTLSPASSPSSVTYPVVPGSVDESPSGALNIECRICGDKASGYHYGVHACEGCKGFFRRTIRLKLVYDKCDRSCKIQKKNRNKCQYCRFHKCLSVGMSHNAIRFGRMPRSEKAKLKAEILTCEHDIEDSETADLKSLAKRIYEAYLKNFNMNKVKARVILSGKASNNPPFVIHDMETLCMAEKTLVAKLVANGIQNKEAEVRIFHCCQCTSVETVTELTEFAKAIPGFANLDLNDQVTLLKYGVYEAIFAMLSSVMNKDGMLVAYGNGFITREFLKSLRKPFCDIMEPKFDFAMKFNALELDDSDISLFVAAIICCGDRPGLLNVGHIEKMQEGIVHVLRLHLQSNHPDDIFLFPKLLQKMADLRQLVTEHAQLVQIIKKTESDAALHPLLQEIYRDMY
Sequence of Vitamin D3 receptor (Homo sapiens) (P11473 whole entry, looked up): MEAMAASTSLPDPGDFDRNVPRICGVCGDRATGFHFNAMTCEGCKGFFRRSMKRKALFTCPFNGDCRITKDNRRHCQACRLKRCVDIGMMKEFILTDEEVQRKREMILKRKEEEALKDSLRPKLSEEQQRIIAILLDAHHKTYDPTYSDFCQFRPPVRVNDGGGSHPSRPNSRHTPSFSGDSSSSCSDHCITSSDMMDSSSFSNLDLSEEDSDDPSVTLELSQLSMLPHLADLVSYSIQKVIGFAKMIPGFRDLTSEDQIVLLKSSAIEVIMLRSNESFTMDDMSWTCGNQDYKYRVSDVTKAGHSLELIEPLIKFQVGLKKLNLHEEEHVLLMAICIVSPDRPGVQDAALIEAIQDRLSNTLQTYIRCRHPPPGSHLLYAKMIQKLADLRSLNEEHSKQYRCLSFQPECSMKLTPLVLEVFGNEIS
Sequence of Glucocorticoid receptor (Homo sapiens) (P04150 whole entry, looked up): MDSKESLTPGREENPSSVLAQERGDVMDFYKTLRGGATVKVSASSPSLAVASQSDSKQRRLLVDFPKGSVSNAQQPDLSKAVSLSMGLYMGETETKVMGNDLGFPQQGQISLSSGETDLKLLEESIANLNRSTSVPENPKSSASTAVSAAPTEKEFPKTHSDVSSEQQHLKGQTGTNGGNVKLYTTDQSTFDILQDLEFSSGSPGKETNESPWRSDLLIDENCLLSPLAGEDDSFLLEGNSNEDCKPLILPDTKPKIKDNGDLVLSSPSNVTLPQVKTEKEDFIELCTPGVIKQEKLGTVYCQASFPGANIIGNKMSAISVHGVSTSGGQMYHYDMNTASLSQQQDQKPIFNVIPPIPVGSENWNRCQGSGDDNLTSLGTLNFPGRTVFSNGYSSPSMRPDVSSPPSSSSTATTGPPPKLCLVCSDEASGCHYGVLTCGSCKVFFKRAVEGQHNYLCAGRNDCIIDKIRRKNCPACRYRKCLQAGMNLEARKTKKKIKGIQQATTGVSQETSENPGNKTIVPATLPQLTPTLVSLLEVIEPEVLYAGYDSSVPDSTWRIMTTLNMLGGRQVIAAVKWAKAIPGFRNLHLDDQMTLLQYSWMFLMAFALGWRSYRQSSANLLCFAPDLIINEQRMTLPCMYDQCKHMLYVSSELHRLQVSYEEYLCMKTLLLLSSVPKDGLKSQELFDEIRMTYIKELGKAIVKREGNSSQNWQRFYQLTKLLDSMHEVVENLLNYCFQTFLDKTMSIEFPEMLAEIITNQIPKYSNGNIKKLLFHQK
Sequence of Bile acid receptor (Homo sapiens) (Q96RI1 whole entry, looked up): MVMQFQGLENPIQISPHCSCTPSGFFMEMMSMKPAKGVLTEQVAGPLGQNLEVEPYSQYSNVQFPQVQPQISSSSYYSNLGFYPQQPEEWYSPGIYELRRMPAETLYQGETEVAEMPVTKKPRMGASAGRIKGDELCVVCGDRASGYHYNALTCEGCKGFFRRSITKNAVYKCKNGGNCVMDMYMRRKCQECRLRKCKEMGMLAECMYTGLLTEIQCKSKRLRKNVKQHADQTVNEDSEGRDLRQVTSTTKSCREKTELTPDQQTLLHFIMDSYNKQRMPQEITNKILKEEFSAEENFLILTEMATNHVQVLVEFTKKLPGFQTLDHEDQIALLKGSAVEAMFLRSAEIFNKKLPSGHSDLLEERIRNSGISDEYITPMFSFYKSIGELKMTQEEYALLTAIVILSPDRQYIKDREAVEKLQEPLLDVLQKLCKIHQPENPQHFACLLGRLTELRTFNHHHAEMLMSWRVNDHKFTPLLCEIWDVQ
Sequence of Thyroid hormone receptor beta (Homo sapiens) (P10828 whole entry, looked up): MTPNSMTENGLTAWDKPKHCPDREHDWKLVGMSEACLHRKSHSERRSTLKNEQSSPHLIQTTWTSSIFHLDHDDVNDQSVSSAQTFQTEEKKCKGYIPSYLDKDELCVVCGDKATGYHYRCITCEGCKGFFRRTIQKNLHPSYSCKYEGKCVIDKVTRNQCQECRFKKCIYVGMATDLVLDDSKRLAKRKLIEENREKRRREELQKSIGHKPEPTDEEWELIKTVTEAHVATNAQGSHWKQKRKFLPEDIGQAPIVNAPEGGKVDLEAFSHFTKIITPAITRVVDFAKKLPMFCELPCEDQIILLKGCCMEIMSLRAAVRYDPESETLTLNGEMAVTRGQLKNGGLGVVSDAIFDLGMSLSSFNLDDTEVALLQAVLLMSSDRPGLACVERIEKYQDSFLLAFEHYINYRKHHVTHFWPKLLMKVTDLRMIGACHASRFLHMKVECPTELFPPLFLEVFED
Sequence of Nuclear receptor subfamily 1 group I member 2 (Rattus norvegicus) (Q9R1A7 whole entry, looked up): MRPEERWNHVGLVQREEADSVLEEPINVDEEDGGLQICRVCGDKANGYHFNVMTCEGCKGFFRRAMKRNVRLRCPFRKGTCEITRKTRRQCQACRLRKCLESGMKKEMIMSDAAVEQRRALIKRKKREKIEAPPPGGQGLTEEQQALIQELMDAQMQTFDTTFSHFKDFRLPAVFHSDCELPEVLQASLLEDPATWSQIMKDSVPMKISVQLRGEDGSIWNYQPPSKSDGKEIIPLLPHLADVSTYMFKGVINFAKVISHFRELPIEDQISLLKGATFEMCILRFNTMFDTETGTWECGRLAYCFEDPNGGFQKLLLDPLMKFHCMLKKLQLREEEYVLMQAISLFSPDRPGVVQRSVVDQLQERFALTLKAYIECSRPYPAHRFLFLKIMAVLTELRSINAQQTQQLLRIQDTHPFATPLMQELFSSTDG
Sequence of Retinoic acid receptor RXR-alpha (Homo sapiens) (P19793 whole entry, looked up): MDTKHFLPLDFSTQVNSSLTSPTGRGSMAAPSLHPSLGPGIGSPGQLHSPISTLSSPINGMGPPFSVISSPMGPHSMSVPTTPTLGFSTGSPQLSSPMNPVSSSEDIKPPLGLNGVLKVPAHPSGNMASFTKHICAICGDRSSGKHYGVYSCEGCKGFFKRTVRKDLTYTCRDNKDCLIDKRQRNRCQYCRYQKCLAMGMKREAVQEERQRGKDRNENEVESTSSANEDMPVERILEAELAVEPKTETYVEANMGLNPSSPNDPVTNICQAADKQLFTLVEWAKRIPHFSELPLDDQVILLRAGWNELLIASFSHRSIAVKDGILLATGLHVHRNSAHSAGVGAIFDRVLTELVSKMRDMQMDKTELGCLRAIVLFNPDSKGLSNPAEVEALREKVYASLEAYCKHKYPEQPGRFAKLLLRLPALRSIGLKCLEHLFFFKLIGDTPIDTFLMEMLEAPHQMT
Sequence of Peroxisome proliferator-activated receptor delta (Homo sapiens) (Q03181 whole entry, looked up): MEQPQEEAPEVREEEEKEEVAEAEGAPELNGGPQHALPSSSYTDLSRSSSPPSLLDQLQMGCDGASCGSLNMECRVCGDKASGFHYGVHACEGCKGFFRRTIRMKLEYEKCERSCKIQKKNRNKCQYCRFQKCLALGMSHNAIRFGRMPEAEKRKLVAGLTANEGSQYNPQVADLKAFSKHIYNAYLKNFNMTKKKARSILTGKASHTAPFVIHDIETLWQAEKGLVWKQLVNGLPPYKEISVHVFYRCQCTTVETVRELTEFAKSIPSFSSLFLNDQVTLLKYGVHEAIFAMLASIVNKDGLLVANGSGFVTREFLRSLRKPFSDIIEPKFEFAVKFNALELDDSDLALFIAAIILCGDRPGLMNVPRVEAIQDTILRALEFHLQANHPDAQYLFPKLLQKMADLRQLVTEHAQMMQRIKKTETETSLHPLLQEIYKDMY

As to `C[C@H]1[C@H](c2ccc(Cl)cc2)SC(=O)N1C(=O)NC1CCCCC1`, the Potency entry in assay [1], in assay [3], in assay [8] and in assay [11] was “inactive” throughout. Moreover, the call in [2] was inactive. Besides, in assay [4], the Potency is 54.5 µM (active). Moreover, the activation was 4.32% (inactive) in assay [5] and 6.81% (inactive) in assay [6]. Besides, the max response in assay [7] is -4.71% (inactive); in assay [9], -8.81% (inactive); in assay [10] it was -26% (inactive).
With `CC(O)CN(CC(C)O)CC(C)O` (configuration not stated), the Potency entry in [12], in assay [3], in assay [8] and in assay [11] was “inactive” in each case. In addition, the activation in assay [13] is 0.256% (inactive); in assay [14], 4.4% (inactive); in assay [5], -9.86% (inactive). In addition, the max response is -0.813% in [15]; 3.2% (inactive) in [16]; -2.83% (inactive) in assay [7]; -8.2% (inactive) in assay [9]; -4.13% (inactive) in [10]; -0.821% (inactive) in assay [18]. Also, the activity change % (negative = inhibition) in [17] was 25% (inactive). For the same molecule, the Potency in assay [4] is 54.5 µM (active).
For the molecule `FC(F)C(F)(F)OCC(Cn1cncn1)c1ccc(Cl)cc1Cl` (configuration not stated), the Potency result in assay [12], in assay [1], in assay [3], in assay [8] and in [11] was “inactive” throughout. The activation is 1.13% (inactive) in [13]; 3.91% (inactive) in assay [14]; 0.478% (inactive) in [5]; 0.464% (inactive) in [20]; 2.65% (inactive) in assay [6]. Further, the result in assay [19] and in assay [2] was inactive. The max response in assay [15] was -6.39%; in assay [16] it was 4.82% (inactive); in assay [7], -0.725% (inactive); in assay [9], 4.71% (inactive). In assay [17], the activity change % (negative = inhibition) was -17.9% (inactive).
In the case of `CC(C)=C[C@@H]1[C@@H](C(=O)OCN2C(=O)C3=C(CCCC3)C2=O)C1(C)C`, the activation in [14] is 11.7% (inactive); in assay [5] it was 11.9% (inactive); in [6], -1.3% (inactive). Further, the Potency entry in assay [1], in assay [3] and in assay [11] was “inactive” throughout. The max response is -15.3% in assay [15]; 18% (inactive) in assay [16]; -0.573% (inactive) in assay [7]; -22.2% (inactive) in [9]; -11.5% (inactive) in assay [10]; 4.94% (inactive) in assay [18]. Besides, the activity change % (negative = inhibition) in assay [17] is 7.01% (inactive). For the same molecule, in assay [4], the Potency is 54.5 µM (active).
Turning to `CCNS(=O)(=O)C(F)(F)C(F)(F)C(F)(F)C(F)(F)C(F)(F)C(F)(F)C(F)(F)C(F)(F)F`, the Potency entry in assay [12], in assay [1], in assay [3], in [8] and in assay [11] was “inactive” each time. For the same molecule, the call in assay [19] and in assay [2] was inactive. The max response in [15] was -8.67%; in assay [16], 6.49% (inactive); in [7] it was 5.8% (inactive); in [9], -7.97% (inactive); in [10] it was -20.2% (inactive); in assay [18], 2.04% (inactive). The activity change % (negative = inhibition) in assay [17] was 23.1% (inactive). Moreover, in assay [6], the activation was 1.24% (inactive).
